± gives the standard deviation.
Each sequence was assayed on MILI (PIWIL2) piRISC loaded with L1MC piRNA (26 nt) (assay: pre-steady-state target cleavage rate (min^-1); guide: L1MC piRNA 5'p-UAACUAAAUACUAUGCAAGCUGUAGG; MIWI and MILI are mouse PIWI proteins and EfPiwi is from a freshwater sponge; tags in brackets are library labels; higher = faster piRNA-guided slicing of the target). Conditions: auxiliary factor: 500 nM mouse GTSF1.
Summary of the method: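 Cleave-'n-Seq measured uncleaved targets by sequencing after a transcribed, DNA-blocked target RNA library […] was mixed with 1 nM active affinity-purified piRISC holding one synthetic guide, with or without 500 nM GTSF1 partner protein, at 33 °C in HEPES–potassium acetate buffer for 0–8 or 0–960 min. Counts were normalised to depth and to weakly complementary targets, three trials were pooled, and k3 was capped at 0.0001 min^-1. A burst-and-steady-state fit gave the pre-steady-state cleavage rate.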
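Also: 1 nM active piRISC with 0.1 nM target library at 33 °C single turnover.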

Sequence | pre-steady-state target cleavage rate
UCCUGGAUCAGCAACCAUAGUAUUUAGUAA | 0.0962 ± 0.012
UCCUGGAUGUCGUUGCAUAGUAUUUAUGUUA | 0.137 ± 0.04
UCCUGGAUGUGCUUGCAUAGUAUAUUGUUA | 0.0146 ± 0.0062
UCCUGGAUCACGUUGCAUAGUAUUUUCAAA | 0.0743 ± 0.025
UCCUGGAUCAGCUUGCAUAGAUUUUAGUAA | 0.0227 ± 0.0073
UCCUCCUACAGCUACCAUAGUAUUUAGUAA | 0.141 ± 0.023
UCCUGGAUGUCGAAGCACAGUAUUUAGUUA | 0.00819 ± 0.0038
UCCUGGAACAGCUUGCAUAGUAUUAUCUUA | 0.0578 ± 0.015
UCCUGGAUGUCGAUGCCAUAGUAUUUAGUUA | 0.00491 ± 0.0034
UCCUCCUACAGCUUGCAUAGUUAUUACAAA | 0.0124 ± 0.0054
UCCUCCUACUCCUUGCAUAGUAUUUACAAA | 0.0842 ± 0.022
UCCUGGAUGAGCUUGCAUACUAAUUAGUUA | 0.0128 ± 0.0042
UCCUGGAUGUGCUAGCAUAGUAUAUAGUUA | 0.115 ± 0.018
UCCUGGAUGUGCUUGCAUAGUAUAUAGUUA | 0.083 ± 0.014
UCCUGGAUCAGCUUGCUUAGUAUUUAGAUA | 0.15 ± 0.023
UCCUGGAACAGCAAGCAUAGUAUUUACAAA | 0.148 ± 0.034
UCCUGGAUCACCUUGCAUAGUAUUUUCAAA | 0.0586 ± 0.021
UCCUGCUACAGCUUGCAUAGAUAUUAGUUA | 0.0176 ± 0.0073
UCCUGGAACAGCAAGCAUAGUAUUUAGUAA | 0.271 ± 0.025

Sequence | pre-steady-state target cleavage rate
UCCUGGAUGUCGAACGUUAGUAUUUAGUUA | < 0.0001
UCCUGCUACAGCUUGCAAUCUAUUUAGUAA | 0.0639 ± 0.022
UCCUGCUACAGCUUGCAAUCUAUUUACAAA | 0.00954 ± 0.0044
UCCUGGAUCACGAUGCAUAGUAUUUAGUAA | 0.173 ± 0.016
UCCUGGAUGUCCAUGCAUAGAAUUUAGUUA | 0.0111 ± 0.0048
UCCUGGAUGUCCUAGCUUAGUAUUUAGUUA | 0.0102 ± 0.0041
UCCUGGAACAGCUUGCUUAGUAUUUACAAA | 0.105 ± 0.026
UCCUGGAUGUCCUUGGCAUAGUAUUUAGUUA | 0.566 ± 0.19
UCCUGGAACAGGUUGCAUAGUAUUUACAAA | 0.0582 ± 0.013
UCCUGCAACAGCUUGCAUAGUAUUUAGAUA | 0.125 ± 0.024
UCCUGGAUGAGCUUGCAUAGUAUUUACUUA | 0.0753 ± 0.019
UCCUGGAUGAGCUUCCAUUGUAUUUAGUUA | 0.0518 ± 0.016
UCCUGGAUGUCCUUGCAUAGUAUUUUCAAA | 0.023 ± 0.0094
UCCUGGAACAGCAUGCAUAGUAUUUAGAAA | 0.196 ± 0.025
UCCUCCAACAGCUUGCAUAGUAUUUAGAAA | 0.147 ± 0.023
UCCUGGAUGUCGUUGCAUAGUAUUUAGCUUA | 0.0208 ± 0.0083
UCCUGGAACAGCUUGCAUAGUAUAAUGAAA | 0.0341 ± 0.013
UCCUGGUACAGCUUGCAUAGUAUUUACUUA | 0.103 ± 0.025

Same assay, conditions: auxiliary factor: none (no GTSF1)

Sequence | pre-steady-state target cleavage rate
UCCUGGAUGUCGAACGUUAGUAUUUACGUUA | < 0.0001
UCCUGGAUGUCGAACGUAUCUAUUUAGUCA | < 0.0001
UCCUGGAUGUCGAUGCAUACUAUUUAGUAA | < 0.0001
